# Hit rate of the full screen: of about 1,300 compounds, fewer than 10 were called active. Another 9% or so got no clear call; they are omitted. Calls come from the whole dose curve; as a rule, active = well fitted curve in the direction sought with a large enough effect; inconclusive = small, poorly fitted or top-dose-only effect, or another doubt; inactive = no such curve, though single readings can be large or run the other way. Not all results are given here. A call without a number means that no potency is given here.
# Test: qHTS for antagonists of the Thyroid Stimulation Hormone Receptor: Hit Validation in Parental Cell Line
# Conditions: parental HEK293 cells lacking TSHR, counter-screen; series mostly up to 56.9 µM
# From the text: The thyroid-stimulating hormone receptor (TSHR) is a member of the 7 trans-membrane-spanning receptor (7TMR) family of cell surface receptors. TSHR-mediated hyperthyroidism is important in thyroid pathology. The development of small molecule antagonists of TSHR may lead to therapeutic approaches for TSHR-mediated hyperthyroidism caused by constitutively activating mutations or stimulating auto-antibodies associated with Graves' disease. Graves' disease is the leading cause of hyperthyroidism and is caused by autoantibodies that stimulate TSHR (TsAbs) causing thyroid growth and unregulated overproduction of thyroid hormones and existing treatments have liabilities (agranulocytosis). In addition, TSHRs are known to be expressed in multiple extrathyroidal tissues including bone, brain, kidney, testis, fat and cells of the immune system but the role of the TSHR in these tissues is not clear. Therefore, TSHR antagonists/inverse agonists could be used as probes of extrathyroidal TSHR function. Finally, TSHR inverse agonists, which are a subclass of antagonists that inhibit agonist-independent (or basal or constitutive) TSHR signaling, could be used to inhibit TSH-independent signaling in patients with recurrent or metastatic thyroid cancer who are receiving thyroid hormone to suppress TSH.
# In collaboration between scientist from the NCGC and the NIDDK, a miniaturized HTRF high-throughput screen was developed. It's a cell based assay, where an anti cAMP antibody contains a fluorescent cryptate tag (excitation 337 nm; emission 620 nm) and the acceptor is cAMP-d2 (excitation 620 nm; emission 665 nm). When antibody and cAMP-d2 interact and are excited by a 337 nm light, a FRET occurs resulting in emission at 665 nm. The assay is competition between cAMP-d2 and cAMP (from the cell lysate). The homogeneous protocol allows for one step dispense after stimulation that is automation friendly. This is a hit validation assay in a counterscreen using parental HEK 293 cells lines.
# NIH Chemical Genomics Center [NCGC]
# NIH Molecular Libraries Probe Centers Network [MLPCN]
# Assay Provider: Marvin Gershengorn, NIDDK
# An anti cAMP antibody contains a fluorescent cryptate tag (excitation 337 nm; emission 620 nm) and the acceptor is cAMP-d2 (excitation 620 nm; emission 665 nm). When antibody and cAMP-d2 interact and are excited by a 337 nm light, a FRET occurs resulting in emission at 665 nm. The assay is competition between cAMP-d2 and cAMP (from the cell lysate). The homogeneous protocol allows for one step dispense after stimulation that is automation friendly. This assay uses parental HEK-EM 293 cells
# Potency is the fitted concentration of half-maximal effect.
row,Compound,Potency
1,O=C(O)c1nn(CC(=O)N2CCN(c3ncc(C(F)(F)F)cc3Cl)CC2)c(=O)c2ccccc12,inactive
2,O=C(CSc1nc(-c2ccc(Cl)cc2)cs1)Nc1cccc([N+](=O)[O-])c1,inactive
3,CCOc1cc(/C=C/c2ccc3cccc([N+](=O)[O-])c3n2)ccc1OCC(=O)N(C)C,inactive
4,Cc1ccc(C(=O)Nc2nc(-c3ccc(F)cc3)cs2)o1,inactive
5,COc1ccccc1C(=O)COC(=O)/C=C/c1ccccc1,inactive
6,O=C(Nc1cccc(S(=O)(=O)N2CCCCC2)c1)c1ccc2c(=O)n3c(nc2c1)CCCCC3,inactive
7,Cc1ccc(-n2c(Cl)c(Cl)nc(Cl)c2=O)cc1,inactive
8,COc1ccc2nc(C)cc(N3CCN(S(=O)(=O)c4ccccc4F)CC3)c2c1,inactive
9,CCN(CC)c1ccc2nc3ccccc3[n+](CC)c2c1,13.5 µM (active)
10,COc1ccc(C(=O)Nc2ccc(Cl)c(S(=O)(=O)Nc3ccccc3OC)c2)cc1,inactive
11,Cc1cc(C)c(-c2csc(NC(=O)/C=C/c3cccs3)n2)c(C)c1,inactive
12,COc1ccc(CCNc2ncnc3sc(C)cc23)cc1OC,inactive
13,Cc1cc(C)c(S(=O)(=O)c2c(C)cccc2C)c(Cl)n1,inactive
14,COc1ccc(CN(C)C(=O)COC(=O)c2cnc(Cl)c(Cl)c2)cc1,inactive
15,COc1ccc(N2CCN(C(=O)c3ccccc3N(C)S(=O)(=O)c3ccccc3)CC2)cc1,inactive
16,O=C(NCc1ccc2c(c1)OCO2)C12CN(Cc3ccccc3)CC1C(c1cccc([N+](=O)[O-])c1)=NO2 (stereo not given),inactive
17,CC(C)(C)c1ccc(C(=O)CC(Sc2ccc(Cl)cc2)C(=O)O)cc1 (stereo not given),inactive
18,COc1ccc(NS(=O)(=O)c2cccc(NC(=O)C3=NN(c4ccccc4)C(=O)CC3)c2)cc1,inactive
19,COc1cc(/C=C(\C#N)c2nc3ccccc3s2)cc([N+](=O)[O-])c1O,inactive
20,CN(C)S(=O)(=O)Oc1cccc(C(=O)Nc2ccc(Cl)c(Cl)c2)c1,inactive
21,O=C(Nc1nc(-c2cccs2)cs1)c1ccc(S(=O)(=O)N2CCCCC2)cc1,inactive
22,COc1ccc(Cn2nnnc2C(C(C)C)N2CCN(c3ccccc3OC)CC2)cc1 (stereo not given),inactive

row,Compound,Potency
1,Cc1csc2ncnc(N3CCN(S(=O)(=O)c4cccc(C(F)(F)F)c4)CC3)c12,inactive
2,N#CC(C#N)=C1C=CC=CN1/C(=C\c1ccco1)C(=O)c1ccccc1,inactive
3,O=C1NC(=S)N(C(=O)c2ccc(F)cc2)/C1=C/c1ccccc1,inactive
4,Cc1ccc(CSc2nnc(SCC(=O)N/N=C/c3c(C)nn(-c4ccccc4)c3C)s2)cc1,inactive
5,O=[N+]([O-])c1cc(Br)c(O)c(/C=N/Nc2nnnn2-c2cccc3ccccc23)c1,inactive
6,Cc1ccc2nc(NC(=O)C3CCN(S(=O)(=O)c4cc([N+](=O)[O-])ccc4Cl)CC3)sc2c1,inactive
7,CCSC1=NSC2=NC(=O)/C(=C\c3coc4ccccc4c3=O)C(=N)N12,inactive
8,CCN(CC)S(=O)(=O)c1cccc(NC(=O)CNc2cccc(S(=O)(=O)N3CCOCC3)c2)c1,inactive
9,CN(c1ccc(OCC(=O)Nc2nc3ccccc3s2)cc1)S(=O)(=O)c1ccccc1,inactive
10,CC[n+]1ccc(/C=C/c2ccc(N(C)C)cc2)c2ccccc21,26.9 µM (active)
11,O=C(c1ccco1)N1CCN(c2ncnc3c2nnn3Cc2ccccc2Cl)CC1,inactive
12,COc1ccc(NC(=O)/C(Cl)=C(/Cl)S(=O)(=O)Cc2ccccc2)cn1,inactive
13,N#C/C(=C\c1ccc(Oc2ccc(C(F)(F)F)cc2[N+](=O)[O-])cc1)c1nc2ccccc2[nH]1,inactive
14,Cc1cccc(N(C(=O)c2nsc(Cl)c2Cl)C(C(=O)NC2CCCC2)c2ccc(O)cc2)c1C (stereo not given),inactive
15,Cc1nn(Cc2ccc(Cl)cc2)c(C)c1NC(=O)c1noc2c1CCc1ccccc1-2,inactive
16,N#Cc1ccc(CN2CCN(C(=O)c3ccc(S(=O)(=O)N4CCCCCC4)cc3)CC2)cc1,inactive
17,CCCCc1c(C)nc2nc(SCc3ccc(Cl)cc3)[nH]n2c1=O,inactive
18,O=[N+]([O-])c1ccc(NC(=S)NCc2ccc(F)cc2)cc1,inactive
19,CC(=O)c1c(C)[nH]c(C(=O)COc2cc(C)ccc2C(C)C)c1C,inactive
20,O=C(Nc1nnc(S(=O)(=O)N2CCCCC2)s1)c1cccc(Br)c1,inactive
21,COc1ccccc1CNc1ncnc2sccc12,inactive
22,Cc1ccc(CN2CCc3c(OCc4ccc(F)cc4)cccc3C2=O)cc1,inactive

row,Compound,Potency
1,O=[N+]([O-])c1ccc(NC(=S)NCCc2ccc(F)cc2)cc1,inactive
2,CC1CCC(C(C)C)C(OC(=O)Cn2c(-c3ccccc3)[n+](C)c3ccccc32)C1 (stereo not given),inactive
3,COc1ccc(S(=O)(=O)N2CCN(c3cccc(C)c3C)CC2)cc1,inactive
4,CC(C)C(C)NC(=O)COc1ccc(Sc2ccc(OCC(=O)NC(C)C(C)C)cc2)cc1 (stereo not given),inactive
5,COc1cc(/C=N/Nc2ccc(C(=O)O)cc2)ccc1O,inactive
6,CCCC(=O)OCCNc1cc(Sc2nc3ccccc3[nH]2)c2nonc2c1[N+](=O)[O-],inactive
7,COc1ccc(S(=O)(=O)n2cnc3ccccc32)c(C)c1,inactive
8,COc1ccc(C(=O)c2ccccc2)c2c(O)ccc(C(=O)c3ccccc3)c12,inactive
9,O=C(CC1S/C(=N/N=C2CCCCCC2)NC1=O)Nc1ccc(Br)cc1F (stereo not given),inactive
10,CC(C)Oc1ccc(C(=O)Nc2ccc(Cl)c(S(=O)(=O)Nc3ccc(Cl)cc3)c2)cc1,inactive
11,Cc1ccc(C(=O)COC(=O)CCN2C(=O)C3C4CCC(C4)C3C2=O)cc1[N+](=O)[O-] (stereo not given),inactive
12,COc1ccc2ccccc2c1/C=N/NC(=O)c1nnn(-c2nonc2N)c1C(C)C,inactive
13,C=CCC1(CC=C)CCCN1C(=O)c1cc(COc2ccc(C)nc2)on1,inactive
14,CC(C)C(c1nnnn1Cc1ccco1)N1CCN(c2nc3ccccc3s2)CC1 (stereo not given),inactive
15,O=C(CN1C(=O)c2ccccc2S1(=O)=O)NCCSCc1cccc(Cl)c1,inactive
16,C=CCn1c(SCC(=O)c2cccs2)nc2sc(CC)cc2c1=O,inactive
17,Cc1ccc(NC(=O)c2ccccc2NS(=O)(=O)c2ccc(F)cc2)cc1S(=O)(=O)N1CCCCC1,inactive
18,Cc1ccc(/C=C/C(=O)Nc2ccc(Oc3ccccc3)cc2)o1,inactive
19,CN(C)S(=O)(=O)c1ccc(N2CCN(S(=O)(=O)c3ccc(F)cc3)CC2)c(Cl)c1,inactive
20,CCCC(=O)Nc1cccn(Cc2ccccc2Br)c1=O,inactive
21,Cc1sc2nc(-c3ccccn3)[nH]c(=O)c2c1-c1ccccc1,inactive
